Holding throughout (assay): NCI-60 one-dose screen, 48 h (100 = growth as untreated, 0 = no growth, -100 = all killed)
What all share (conditions): 10 µM

The subject of test [1] is SR leukemia.
The subject of test [2] is RPMI-8226 leukemia.
For test [3], the system named is OVCAR-8 ovarian.
Test [4] has as its system OVCAR-5 ovarian.
The subject of test [5] is OVCAR-4 ovarian.
Test [6] concerns SK-OV-3 ovarian.
In test [7] the test system is IGROV1 ovarian.
Test [8] relates to OVCAR-3 ovarian.
The test system of test [9] is HS 578T breast.
The subject of test [10] is NCI/ADR-RES ovarian.

SMILES strings stand for the structures. Compounds without any hit were thinned out: in the full panel of roughly 83,000, 20% have a hit.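 Note: values are percent growth. 100 is the growth of untreated cells, values between 100 and 0 indicate rising inhibition; between -100 and 0 indicates cell death.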 A number with no mark means an inactive call. Calls of active or inactive are those of the source. The calls were made as follows: active = growth percent below 10; inactive = the rest.

Drawing on PubChem BioAssay (NCI), this text covers growth for 14 molecules.

For the molecule `N#CN1CC[C@H](C(=O)Nc2ncc(-c3ccncc3)s2)C1`, the growth was 1.53% (active) in test [1]; 7.02% (active) in test [2]; 2.72% (active) in [3]; 5.32% (active) in test [4]; 3.57% (active) in [5]; 2.96% (active) in test [6]. For the same molecule, the growth is 12.5% in [7], -22.1% (active) in test [8], 2.54% (active) in [9] and 5.43% (active) in test [10].

Turning to `CCOc1ccc2c(c1)CC[C@@H]1[C@@H]2CC[C@]2(C)[C@@H](O)[C@@H](O)C[C@@H]12`, the growth in test [1] was 88.5%; in test [2] it was 92.9%; in test [3], 95.1%; in test [4] it was 95.7%; in test [5], 90.2%; in test [6], 113%. In addition, the growth in test [7] is 106%; in [8] it was 118%; in test [9], 113%; in test [10], 107%.

Turning to `c1ccc(COCC[P+](c2ccccc2)(c2ccccc2)c2ccccc2)cc1`, the growth is -15.6% (active) in test [1]; -30.3% (active) in test [2]; 3.8% (active) in [3]; 24.2% in test [4]; 6.56% (active) in test [5]; -0.443% (active) in test [6]. For the same molecule, the growth in test [7] was -8.1% (active); in test [8], 3.01% (active); in [9], 32.9%; in test [10] it was 81.8%.

As to `COc1ccc(S(=O)(=O)Nc2ccc(OCc3nnc(-c4ccc(Cl)cc4)o3)c(F)c2)cc1`, the growth in test [1] was 18.4%; in test [2] it was 31.6%; in test [3], 60.4%; in test [4] it was 98.5%; in [5], 45.5%; in test [6], 78.8%. In addition, the growth was 79.4% in [7], 71.8% in test [8], 86.3% in test [9] and 45.7% in [10].

In the case of `Cc1cc2cc3c(=O)[nH]c(=O)cc-3n(CC(O)C(O)C(O)CO)c2cc1C` (stereo not given), the growth in test [1] is 111%; in test [2] it was 106%; in [3], 97.3%; in [4], 106%; in test [5], 109%; in [6] it was 99.1%. Moreover, the growth in test [7] was 112%; in [8] it was 103%; in test [9], 101%; in test [10] it was 105%.

Take `C[C@@H]1C(=O)N(C[C@H](Cc2ccccc2)NC(=O)OCc2ccccc2)[C@]1(Cc1ccccc1)C(=O)OCc1ccccc1`: the growth in test [1] was 35.2%; in test [2] it was 30.1%; in test [3], 40.7%; in test [4], 65.8%; in test [5], 22.1%; in test [6], 54.8%. In addition, the growth in [7] was 69.5%; in test [8] it was 61.3%; in test [9], 78.8%; in [10], 27%.

As to `CCOC(=O)c1sc(Nc2ncccn2)nc1-c1ccccn1`, the growth in [1] is 62.7%; in [2] it was 92%; in test [3], 85.7%; in test [4] it was 93.1%; in [5], 42%; in test [6] it was 76.4%. Further, the growth was 87.4% in test [7], 82.3% in test [8], 105% in test [9] and 68.6% in test [10].

Consider `Oc1ccccc1-c1nnc(Cn2c(Cc3cccc4ccccc34)nc3ccccc32)o1`, for which the growth in test [1] is 94.8%; in test [2], 95.8%; in test [3], 101%; in test [4], 96.8%; in test [5], 99.2%; in test [6], 98.7%. Also, the growth in test [7] was 111%; in [8] it was 101%; in test [9], 99.5%; in test [10], 93.8%.

For the molecule `FC(F)(F)c1ccc(-c2nc(-c3nc4cc(Cl)c(Cl)cc4[nH]3)c3ccccn23)cc1`, the growth in test [1] is 84.2%; in [2], 71.5%; in test [3] it was 63.3%; in test [4] it was 88.6%; in [5], 4.24% (active); in test [6] it was 38%. Besides, the growth in test [7] was 66.3%; in test [8], 52.7%; in test [9] it was 3.78% (active); in [10], 63.5%.

Consider `NC(=O)c1ccc(Br)o1`, for which the growth in test [1] is 97.4%; in test [2], 112%; in test [3], 108%; in test [4], 105%; in test [5], 107%; in test [6] it was 104%. Moreover, the growth in test [7] is 107%; in test [8] it was 107%; in test [9], 109%; in [10] it was 96.8%.

As to `c1ccc(CC(NCCNC(Cc2ccccc2)c2ccccc2)c2ccccc2)cc1` (stereo not given), the growth in test [1] is -33.7% (active); in [2], -41.1% (active); in [3] it was 22.5%; in test [4], 55.2%; in test [5], 35.6%; in test [6], 84%. Besides, the growth was 36.4% in test [7], 22.9% in test [8], 73.4% in test [9] and 38.8% in test [10].

With `Nc1ncc(-c2ccc(C(F)(F)F)cc2)c(NC2CCCCCC2)n1`, the growth in test [1] is 60.3%; in test [2], -8.42% (active); in test [3], 19.4%; in test [4], 53%; in test [5], 20%; in test [6], 76.1%. Further, the growth in test [7] is 58.6%; in [8], 14.5%; in test [9], 38.4%; in [10], 56.9%.

In the case of `N/C(=N\O)c1cn(C2OC(CO)C(O)C2O)c2ncnc(N)c12` (stereo not given), the growth in test [1] was -4.39% (active); in test [2], -43.6% (active); in [3], -14.4% (active); in [4] it was 24.3%; in [5], -21.6% (active); in [6] it was -30.2% (active). Moreover, the growth was -13.7% (active) in test [7], -18.3% (active) in test [8], -5.15% (active) in [9] and 4.77% (active) in test [10].

`COc1cc(C2=Nc3c/c(=C\c4c(O)[nH]c5ccc(Cl)cc45)ccc3=N2)cc(OC)c1OC`: the growth in [1] was -18% (active); in test [2], 16.3%; in [3], -71.4% (active); in test [4], 79.6%; in test [5], -83.1% (active); in test [6], 85.7%. In addition, the growth in test [7] is 49%; in test [8], 17.3%; in [9] it was -43.3% (active); in [10], 52.2%.
